Shown is part of a subset that was picked to be rich in hits.
N-glyco inh: N-linked glycosylation inhibition; reporter increase, % at 12.5 µM; D54 ERlucT glycosylation luciferase reporter, 24 h; percent of 100 nM tunicamycin response; 0.23% of 360,000 active;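 active = mean luciferase reporter signal, scaled so untreated is 0 and the glycosylation-blocking control 100, at or above a set limit in every replicate; inconclusive = mean reaches the limit but not every replicate does; inactive = mean below the limit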;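 also: luciferase carries N-glycosylation sites so blocking glycosylation raises the light; 0% = median of neutral control wells and 100% = median of 100 nM tunicamycin wells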
Rtt109 HAT inh: inhibitors of Candida albicans Rtt109/Vps75 histone acetyltransferase; Q5AAJ8; purified Rtt109/Vps75, ThioGlo CoA-SH fluorescence, 4 h; inhibition, % at 34.9 µM; 0.16% of 330,000 active; AID 540336;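 active = inhibition of at least 50% in every replicate; inconclusive = best replicate reaches 50% inhibition but some replicates fall short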
Target sequence (Q5AAJ8 whole entry, looked up): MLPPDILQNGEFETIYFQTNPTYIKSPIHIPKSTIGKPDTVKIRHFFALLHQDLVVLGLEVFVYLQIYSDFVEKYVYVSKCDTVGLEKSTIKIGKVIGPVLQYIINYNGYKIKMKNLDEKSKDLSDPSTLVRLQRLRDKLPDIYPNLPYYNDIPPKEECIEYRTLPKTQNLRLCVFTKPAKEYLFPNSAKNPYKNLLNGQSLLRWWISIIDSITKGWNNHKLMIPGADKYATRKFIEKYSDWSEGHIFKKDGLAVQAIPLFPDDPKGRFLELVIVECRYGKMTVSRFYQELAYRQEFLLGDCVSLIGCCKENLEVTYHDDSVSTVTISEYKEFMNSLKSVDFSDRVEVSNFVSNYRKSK
PglD DTNB: inhibitors of Campylobacter jejuni PglD acetyltransferase; purified PglD enzyme, DTNB colorimetric CoA detection; inhibition, % at 12.5 µM; 0.098% of 360,000 active; AID 602405; in the data active = inhibition above about 16%, passing the limit was not always enough; inconclusive = no clear call, values can overlap the other calls
DENV2 CPE: DENV2-induced cell death inhibition. DENV2-infected cells, cytopathic effect rescue, plate reader. CPE inhibition, % at 9.99 µM. 1.7% of 350,000 active. AID 651640; in the data active = CPE inhibition above about 20%, passing the limit was not always enough; inconclusive = no clear call, values can overlap the other calls; tested in BHK-21 cells;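 also: 0% = median of neutral control wells and 100% = median of positive control wells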
Starred values were filed as active, the others as inactive; ? = inconclusive; . = not tested or not shown; ! = not confirmed by another sample.

SMILES | N-glyco inh | Rtt109 HAT inh | PglD DTNB | DENV2 CPE
COc1ccc(S(=O)(=O)N(C)C[C@H]2OCCCC[C@@H](C)Oc3ccc(NC(=O)NC(C)C)cc3C(=O)N([C@H](C)CO)C[C@@H]2C)cc1 | . | . | 4 | -6
O=C(C[C@@H]1C=C[C@@H](NC(=O)Cc2ccccn2)[C@@H](CO)O1)NCCc1ccncc1 | . | . | -2 | 6
CCOC(=O)C1=CN(Cc2cccc(I)c2)S(=O)(=O)N(C)C1C (stereo not drawn) | 0 | 3 | 2 | -14
C[C@H](CO)N1C[C@H](C)[C@@H](CN(C)C(=O)Nc2ccc(F)cc2)Oc2ncc(-c3ccc(F)cc3)cc2C1=O | 3 | . | -6 | 24*!
C[C@@H]1CN([C@H](C)CO)C(=O)c2cc(NS(=O)(=O)c3cccs3)ccc2O[C@@H]1CN(C)Cc1ccc(Oc2ccccc2)cc1 | . | . | -5 | 3
Cc1ccc(C(=O)O)cc1N1C(=O)c2cccc3c([N+](=O)[O-])ccc(c23)C1=O | 7 | 8 | 3 | -1
C=CCC[C@H](Cc1ccc(F)cc1)C(=O)OC[C@@H](Cc1c[nH]c2ccccc12)NC(=O)[C@@H](CC=C)CC(=O)N(CCO)Cc1ccccc1 | -3 | -4 | -1 | 21*
C[C@H](CO)N1C[C@H](C)[C@H](CN(C)C(=O)CN(C)C)Oc2ncc(C#Cc3ccccc3)cc2C1=O | . | . | -2 | 51*
C[C@H]1CN([C@@H](C)CO)C(=O)c2ccccc2-c2ccccc2CO[C@@H]1CN(C)Cc1cccnc1 | . | . | -1 | 4
O=C(NCc1ccccc1F)[C@H]1N[C@H]2c3ccc(-c4ccccc4F)c(=O)n3C[C@H]2[C@@H]1CO | . | . | 10 | 82*
COc1cc(OC)cc(C(=O)NCCOc2ccccc2)c1 | 0 | -6 | -2 | .
CCOC(=O)C1=C(C)NC(C)=C(C(=O)OCC)C1C(=O)OCC(=O)N1CCCCC1C (stereo not drawn) | 4 | 0 | -3 | 10
CCOc1ccc(OCC(=O)N(CCC2=CCCCC2)c2c(N)n(Cc3ccccc3)c(=O)[nH]c2=O)cc1 | 80* | 2 | -9 | -3
CCCN(CCC)CCCNC(=O)c1cc2c(=O)[nH]c3ccccc3c2n1C | 1 | 10 | . | 29*
CCc1c(-c2ccccc2F)ncn1Cc1cccc(-c2ccccc2)c1 | . | . | . | 59*
CCN1CCN(Cc2ccc(NC(=O)c3cc(NC(=O)c4cnn(-c5ccccc5)c4N)cc(OC)c3)cc2C(F)(F)F)CC1 | -9 | 7 | 3 | 82*
C[C@@H]1CCCCO[C@H](CN(C)Cc2ccccc2)[C@H](C)CN([C@H](C)CO)C(=O)c2cc(NC(=O)Nc3ccc(C(F)(F)F)cc3)ccc2O1 | . | . | 0 | -20
O=C(C[C@@H]1CC[C@H]2[C@@H](COC[C@H](O)CN2Cc2ccncc2)O1)NCc1ccncc1 | . | . | -2 | 13
COc1ccc(OC)c(-c2nnc3n2N=C(c2ccc(OC)c(OC)c2)CS3)c1 | ? | 10 | 2 | 31*
COc1ccc(S(=O)(=O)N(C)C[C@@H]2Oc3c(NC(=O)Nc4ccc5c(c4)OCO5)cccc3C(=O)N([C@@H](C)CO)C[C@@H]2C)cc1 | . | . | -2 | 27*
COc1ccc(CN2CC3(CN(C(=O)Nc4cccc(F)c4)C3)c3c([nH]c4cc(OC)ccc34)[C@H]2CO)cc1 | . | . | . | 9
COCC#Cc1ccc([C@H]2[C@H](CO)N3CCCCN(S(=O)(=O)c4ccc(OC)cc4)C[C@@H]23)cc1 | . | . | 3 | 62*
C[C@@H]1CN([C@@H](C)CO)C(=O)c2cc(NC(=O)Nc3ccc(F)cc3)ccc2O[C@@H](C)CCCCO[C@H]1CN(C)Cc1ccccc1 | . | . | -6 | 40*
CCOC1=C2CN(S(=O)(=O)c3ccc(C)cc3)[C@H](c3ccc(CC)cc3)C[C@@H]2N(S(=O)(=O)c2ccc(C)cc2)[C@H](c2ccccc2)C1 | -13 | . | 3 | 95*
CC1CC(C)CN(C(=O)COC(=O)c2nccnc2N)C1 (stereo not drawn) | 3 | -28 | -9 | 45*
SMILES | N-glyco inh | Rtt109 HAT inh | PglD DTNB | DENV2 CPE
CCCC(=O)Nc1ccc2c(c1)C(=O)N(C)[C@@H]1CC[C@@H](CC(=O)N3CCc4ccccc4C3)O[C@H]1CO2 | . | . | 6 | ?
Cc1ccccc1S(=O)(=O)N1CC(=O)N2[C@H](C1)[C@H](c1ccc(C#CCN(C)C)cc1)[C@@H]2CO | . | . | . | 16
C[C@H](CO)N1C[C@H](C)[C@@H](CN(C)Cc2ccncc2)Oc2ccc(NC(=O)NC3CCCCC3)cc2C1=O | . | . | -4 | 0
COc1ccc(-c2ccc(C3[C@H]4CNC[C@@H]3N4C(=O)Nc3cccc(OC)c3)cc2)cc1 (stereo partly drawn) | . | . | . | 0
N#C[C@H]1[C@@H](c2ccccc2-c2cccc(F)c2)[C@H](CO)N1C(=O)C1CCCC1 | . | . | . | -6
C[C@@H]1CN([C@H](C)CO)C(=O)Cc2cc(NS(=O)(=O)c3ccccc3)ccc2O[C@H]1CN(C)S(=O)(=O)c1ccc(F)cc1 | . | . | 1 | -4
O=C(N/N=C/c1cccnc1)c1ccccc1OCc1ccc(Br)cc1 | 3 | -2 | 3 | 4
CO[C@@H]1CN(C)C(=O)c2cc(NC(=O)C3CC3)ccc2OC[C@@H](C)N(C)C[C@@H]1C | . | . | 7 | -3
O=C(C[C@@H]1C[C@@H]2c3cc(NS(=O)(=O)c4ccccc4)ccc3O[C@@H]2[C@@H](CO)O1)NC1CCCC1 | . | . | 3 | -4
O=C(Nc1ccc2c(c1)[C@@H]1C[C@@H](CC(=O)N3CCOCC3)O[C@@H](CO)[C@@H]1O2)NC1CCCCC1 | . | . | 0 | 23*
COc1ccc2c3c(n(C)c2c1)[C@H](CO)N(C(=O)c1cnccn1)CC31CCN(C(C)=O)CC1 | . | . | . | -6
CO[C@H]1CN(C)C(=O)c2ccc(NC(C)=O)cc2OC[C@H](C)N(C(=O)C2CCC2)C[C@@H]1C | . | . | . | 30*
CC1(Cc2cccc(F)c2)C(=O)Nc2ccc(-c3cccnc3)cc21 (stereo not drawn) | -11 | . | 1 | 54*
COc1ccc2c3c(n(C)c2c1)[C@H](CO)N(C(=O)C1CCC1)CC31CN(Cc2cccc(F)c2)C1 | . | . | . | 22*

Compound activity from PubChem.
